# Experimental data: PubChem BioAssay (Tox21)
# Values joined by “and” are separate entries in the source; they are usually repeats but may differ in a detail not shown here. Identical values can stand only once. Records with an inconclusive call do not appear. Where a call stands in place of a potency, no number is given. The source holds several records for some structures; these can differ, active in one and inactive in another. Active and inactive are the calls of the source. Unless noted, the call rests on the fitted dose curve.
# How the values were obtained:
# [1] = Nuclear factor erythroid 2-related factor 2/antioxidant responsive element (Nrf2/ARE) small molecule agonists: qHTS cell viability counter screen in human keratinocytes (AID 1919968; active means well fitted curve in the direction sought with a large enough effect in the repeat runs; an effect the other way counts as inactive or inconclusive; further: nearly all actives have a fitted effect of over 55% in size; further: potency means the concentration at half of the fitted maximal effect)
# Summary of the method: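 Cytotoxicity was multiplexed with the Nrf2/ARE luciferase assay in the same wells. Stably transfected HaCaT keratinocytes were treated with test compounds for 23 h at 37 C. Cell viability was then measured by CellTiter-Fluor fluorescence.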
# [2] = Nuclear factor erythroid 2-related factor 2/antioxidant responsive element (Nrf2/ARE) small molecule agonists: luciferase reporter gene qHTS assay in human keratinocytes (AID 1919969); further: nearly all actives have a fitted effect of over 35% in size
# [3] = target: Gonadotropin-releasing hormone receptor (Homo sapiens) (UniProt P30968); experiment: Human gonadotropin-releasing hormone receptor (GnRHR) small molecule agonists, calcium flux assay in GnRHR-HEK293 cells (AID 1920063); further: nearly all actives have a fitted effect of over 35% in size
# Summary of the method: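 Agonist activity was measured as intracellular calcium flux in HEK293 cells engineered to stably express human GnRHR. After dye loading for 1 hour at 37 C, compounds in DMSO were added and fluorescence was followed for 3 minutes.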
# [4] = target: KiSS-1 receptor (Homo sapiens) (UniProt Q969F8); experiment: Human kisspeptin (KISS1R) small molecule agonists, calcium flux assay in KISS1R-HEK293 cells (AID 1920064; active means well fitted curve in the direction sought with a large enough effect in the repeat runs; an effect the other way counts as inactive or inconclusive)
# Summary of the method: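 Agonist activity is monitored as intracellular calcium rise in engineered HEK293 cells carrying human KISS1R. Cells are dye-loaded for 1 h at 37 C before compound addition, and fluorescence is recorded for 3 min.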
# [5] = p53 small molecule agonists, cell-based qHTS assay with human liver microsomes: qHTS cell viability counter screen (AID 1963579); further: nearly all actives have a fitted effect of over 45% in size; further: potency means the concentration at half of the fitted maximal effect
# Summary of the method: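 p53RE-bla cells, 4,000/well, dosed 5 hours after plating, with human liver microsomes (0.5 mg/mL final) plus NADPH (0.5 mg/mL final), 16 hours at 37 C. Viability read as CellTiter-Glo luminescence after 30 min at room temperature.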
# [6] = p53 small molecule agonists, cell-based qHTS assay with rat liver microsomes: qHTS cell viability counter screen (AID 1963580); further: nearly all actives have a fitted effect of over 45% in size
# Summary of the method: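 Rat liver microsome (0.5 mg/mL final) and NADPH (0.5 mg/mL final) co-incubation with compounds for 16 h at 37 C on HCT-116 p53RE-bla cells; cytotoxicity taken from intracellular ATP luminescence.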
# [7] = p53 small molecule agonists, cell-based qHTS assay: qHTS cell viability counter screen (AID 1963581); further: nearly all actives have a fitted effect of over 45% in size; further: potency means the concentration at half of the fitted maximal effect
# Summary of the method: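 Viability was counter-screened in parallel with the p53 agonist reporter by measuring intracellular ATP luminescence in the same HCT-116 p53RE-bla wells after 16 h compound treatment at 37 C.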
# [8] = target: 5-hydroxytryptamine receptor 2A (Homo sapiens) (UniProt P28223); experiment: 5-hydroxytryptamine receptor 2A (HTR2A) small molecule antagonists, cell-based qHTS assay (AID 1963586); further: nearly all actives have a fitted effect of over 45% in size
# Summary of the method: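 CHO cells stably expressing human HTR2A were plated for 18 h at 37 C, then loaded with calcium dye for 1 h. Compounds were preincubated 5 min at room temperature before DOI (4 nM solution) was added. Kinetic fluorescence was read for 3 min.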
# [9] = target: Muscarinic acetylcholine receptor M1 (Homo sapiens) (UniProt P11229); experiment: Cholinergic receptor muscarinic 1 (CHRM1) small molecule antagonists, cell-based qHTS assay (AID 1963588); further: nearly all actives have a fitted effect of over 40% in size
# Summary of the method: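 Compounds were tested at 15 concentrations in three independent runs. Dye-loaded CHRM1-CHO cells were exposed 5 min at room temperature before stimulation by acetylcholine added at 50nM. Intracellular calcium was read kinetically on FDSS for 3 min.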
# [10] = target: Muscarinic acetylcholine receptor M1 (Homo sapiens) (UniProt P11229); experiment: Cholinergic receptor muscarinic 1 (CHRM1) small molecule agonists, cell-based qHTS assay (AID 1963589); further: nearly all actives have a fitted effect of over 35% in size
# Summary of the method: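 Cells were plated and incubated 18 h at 37 C/5% CO2, loaded with calcium dye for 1 h at 37 C, then treated with compounds in DMSO. Fluorescence was recorded kinetically at 1 sec intervals.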
# [11] = cAMP Responsive Elements (CRE) small molecule agonists, cell-based qHTS assay (AID 1963590)
# Summary of the method: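 Cells carrying a CRE-driven beta-lactamase reporter (HEK 293T) are seeded, incubated overnight (18 h), and treated with test compounds for 3 h at 37 C; reporter activity is then detected with a FRET substrate after 2 h at room temperature.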
# [12] = cAMP Responsive Elements (CRE) small molecule antagonists, cell-based qHTS assay (AID 1963591; active means well fitted inhibition curve with a large enough effect in the signal ratio in the repeat runs, not every such curve was filed as active; the % refers to the signal ratio)
# Summary of the method: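 Cells (CRE-bla HEK 293T, DMEM with 10% dialyzed FBS and 25 mM HEPES) are seeded and incubated 18 h. Compounds are added with NKH477 agonist at 0.25 uM final for 3 h, then FRET substrate for 2 h.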
# [13] = target: Beta-2 adrenergic receptor (Homo sapiens) (UniProt P07550); experiment: Adrenergic beta2 receptor (ADRB2) small molecule antagonists, cell-based qHTS assay (AID 1963592); further: series mostly up to about 92 µM; nearly all actives have a fitted effect of over 50% in size
# Summary of the method: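 Assay format: CHO-ADRB2 cells, 18-20hr seeding at 37C/5% CO2, then compound plus 1nM isoproterenol agonist mix for 0.5hr RT. Homogeneous time-resolved fluorescence cAMP detection after 1hr, expressed as 665/615 nm ratio.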
# [14] = target: D(2) dopamine receptor (Homo sapiens) (UniProt P14416); experiment: Dopamine D2 receptor (DRD2) small molecule agonists, cell-based qHTS assay (AID 1963594); further: nearly all actives have a fitted effect of over 35% in size
# Summary of the method: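 cAMP accumulation in DRD2-HEK293 cells measured by HTRF after 1 h detection; compounds added 10 min before NKH477 (200nM […]) forskolin-analogue stimulation, 30 min at room temperature, with Ro20-1724 present at 0.1 mM final.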
# [15] = target: D(2) dopamine receptor (Homo sapiens) (UniProt P14416); experiment: Dopamine D2 receptor (DRD2) small molecule antagonists, cell-based qHTS assay (AID 1963595; active means well fitted inhibition curve with a large enough effect in the signal ratio in the repeat runs, with a control signal flat; the % refers to the signal ratio; further: potency means the concentration at half of the fitted maximal effect)
# Summary of the method: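 HEK293 cells stably expressing DRD2 were preincubated with 0.1 mM Ro20-1724, then with compound for 10 min at room temperature. Cells were stimulated with 200 nM NKH477 plus 12 nM quinpirole for 30 min, and cAMP was read by HTRF.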
# [16] = p53 small molecule agonists, cell-based qHTS assay with human liver microsomes (AID 1963577)
# Summary of the method: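 p53RE-bla cells, 4,000/well, compound added after 5 h, with human liver microsomes 0.5 mg/mL and NADPH 0.5 mg/mL final; 16 h at 37 C, then LiveBLAzer 2 h RT, fluorescence.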
# [17] = p53 small molecule agonists, cell-based qHTS assay with rat liver microsomes (AID 1963578)
# Summary of the method: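 p53RE-bla cells, 4,000/well, pre-incubated 5 h, then given compounds plus rat liver microsomes (0.5 mg/mL final) and NADPH (0.5 mg/mL final). Incubation 16 h at 37 C; beta-lactamase reporter read by LiveBLAzer fluorescence after 2 h at room temperature.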
# [18] = p53 small molecule agonists, cell-based qHTS assay (AID 1963582; active means well fitted activation curve with a large enough effect in the signal ratio in the repeat runs, not every such curve was filed as active; the % refers to the signal ratio)
# Summary of the method: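 Cells carrying a p53-responsive bla reporter are treated with test compounds for 16 h at 37 C; beta-lactamase activity is then detected with LiveBLAzer B/G FRET substrate after 2 h at room temperature.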
# [19] = target: 5-hydroxytryptamine receptor 2A (Homo sapiens) (UniProt P28223); experiment: 5-hydroxytryptamine receptor 2A (HTR2A) small molecule agonists, cell-based qHTS assay (AID 1963587); further: nearly all actives have a fitted effect of over 30% in size
# Summary of the method: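 Kinetic calcium-flux fluorescence (2 min, 1 sec intervals) after compound addition in agonist mode. HTR2A-CHO cells were cultured 18 h, then dye-loaded 1 h at 37 C.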
# [20] = target: Beta-2 adrenergic receptor (Homo sapiens) (UniProt P07550); experiment: Adrenergic beta2 receptor (ADRB2) small molecule agonists, cell-based qHTS assay (AID 1963593);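 further: CHO cells stably overexpressing human ADRB2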
# Summary of the method: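 CHO cells stably over-expressing ADRB2 were plated overnight at 37C, then dosed with compounds plus a stimulation mix containing 100uM IBMX and 25uM Ro-20-1724 for 0.5hr at room temperature. cAMP was measured by HTRF competition, 1hr.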
# Chain of KiSS-1 receptor (Homo sapiens) (Q969F8 whole entry, looked up): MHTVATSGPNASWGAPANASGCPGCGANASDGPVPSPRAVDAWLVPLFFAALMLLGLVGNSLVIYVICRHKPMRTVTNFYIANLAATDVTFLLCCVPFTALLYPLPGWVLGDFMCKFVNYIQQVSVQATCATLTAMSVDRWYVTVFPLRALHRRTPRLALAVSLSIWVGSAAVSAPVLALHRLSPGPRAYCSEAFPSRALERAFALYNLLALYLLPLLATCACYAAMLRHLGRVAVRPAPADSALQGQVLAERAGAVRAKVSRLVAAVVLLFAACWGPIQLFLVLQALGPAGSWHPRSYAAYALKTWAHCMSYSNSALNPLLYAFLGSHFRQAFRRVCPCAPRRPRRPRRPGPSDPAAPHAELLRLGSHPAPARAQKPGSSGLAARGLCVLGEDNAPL
# Chain of Muscarinic acetylcholine receptor M1 (Homo sapiens) (P11229 whole entry, looked up): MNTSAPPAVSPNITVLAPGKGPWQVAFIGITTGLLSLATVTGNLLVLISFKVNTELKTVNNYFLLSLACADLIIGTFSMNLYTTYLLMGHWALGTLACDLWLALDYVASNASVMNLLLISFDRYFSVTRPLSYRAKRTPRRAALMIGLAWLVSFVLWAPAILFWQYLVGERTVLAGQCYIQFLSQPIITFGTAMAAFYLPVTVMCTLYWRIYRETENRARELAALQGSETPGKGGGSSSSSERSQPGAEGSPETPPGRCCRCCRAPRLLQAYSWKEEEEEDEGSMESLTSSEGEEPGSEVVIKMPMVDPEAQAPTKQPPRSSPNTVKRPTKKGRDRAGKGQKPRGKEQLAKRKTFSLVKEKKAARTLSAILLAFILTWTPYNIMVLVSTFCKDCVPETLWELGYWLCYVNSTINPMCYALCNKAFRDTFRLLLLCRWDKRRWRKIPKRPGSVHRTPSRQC
# Chain of D(2) dopamine receptor (Homo sapiens) (P14416 whole entry, looked up): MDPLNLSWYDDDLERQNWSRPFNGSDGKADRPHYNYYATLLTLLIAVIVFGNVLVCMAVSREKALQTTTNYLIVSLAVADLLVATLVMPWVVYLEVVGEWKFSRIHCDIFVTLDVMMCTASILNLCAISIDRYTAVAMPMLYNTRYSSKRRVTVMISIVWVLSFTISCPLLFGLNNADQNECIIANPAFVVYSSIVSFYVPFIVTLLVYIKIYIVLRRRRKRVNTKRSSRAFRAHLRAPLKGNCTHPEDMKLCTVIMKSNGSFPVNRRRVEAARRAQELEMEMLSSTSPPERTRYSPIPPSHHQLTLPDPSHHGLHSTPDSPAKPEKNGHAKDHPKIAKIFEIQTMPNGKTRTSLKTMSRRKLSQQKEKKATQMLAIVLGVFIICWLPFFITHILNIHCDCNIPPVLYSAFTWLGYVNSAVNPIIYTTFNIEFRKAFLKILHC
# Chain of 5-hydroxytryptamine receptor 2A (Homo sapiens) (P28223 whole entry, looked up): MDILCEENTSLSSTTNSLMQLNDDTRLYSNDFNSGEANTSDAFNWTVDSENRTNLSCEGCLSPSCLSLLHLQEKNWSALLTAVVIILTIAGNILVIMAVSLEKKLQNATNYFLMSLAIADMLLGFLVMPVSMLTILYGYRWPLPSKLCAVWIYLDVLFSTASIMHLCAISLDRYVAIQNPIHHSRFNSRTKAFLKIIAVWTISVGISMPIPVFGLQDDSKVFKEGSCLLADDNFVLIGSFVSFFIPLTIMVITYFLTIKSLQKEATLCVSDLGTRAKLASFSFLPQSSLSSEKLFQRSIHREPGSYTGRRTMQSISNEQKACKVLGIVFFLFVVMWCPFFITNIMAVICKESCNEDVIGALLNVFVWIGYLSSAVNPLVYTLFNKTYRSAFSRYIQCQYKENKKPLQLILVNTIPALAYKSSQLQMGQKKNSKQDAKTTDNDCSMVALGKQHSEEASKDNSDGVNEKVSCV
# Chain of Beta-2 adrenergic receptor (Homo sapiens) (P07550 whole entry, looked up): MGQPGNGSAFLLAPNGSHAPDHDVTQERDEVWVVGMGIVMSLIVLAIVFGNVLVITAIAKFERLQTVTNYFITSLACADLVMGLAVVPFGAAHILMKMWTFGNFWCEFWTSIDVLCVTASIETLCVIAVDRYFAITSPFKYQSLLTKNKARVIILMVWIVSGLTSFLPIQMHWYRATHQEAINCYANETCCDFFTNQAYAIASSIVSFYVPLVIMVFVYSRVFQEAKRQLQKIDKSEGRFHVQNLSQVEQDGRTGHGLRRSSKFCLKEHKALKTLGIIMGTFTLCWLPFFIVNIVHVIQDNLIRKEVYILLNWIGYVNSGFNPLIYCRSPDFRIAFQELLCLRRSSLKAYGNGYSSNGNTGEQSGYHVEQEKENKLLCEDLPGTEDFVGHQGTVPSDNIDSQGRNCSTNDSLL
# Chain of Gonadotropin-releasing hormone receptor (Homo sapiens) (P30968 whole entry, looked up): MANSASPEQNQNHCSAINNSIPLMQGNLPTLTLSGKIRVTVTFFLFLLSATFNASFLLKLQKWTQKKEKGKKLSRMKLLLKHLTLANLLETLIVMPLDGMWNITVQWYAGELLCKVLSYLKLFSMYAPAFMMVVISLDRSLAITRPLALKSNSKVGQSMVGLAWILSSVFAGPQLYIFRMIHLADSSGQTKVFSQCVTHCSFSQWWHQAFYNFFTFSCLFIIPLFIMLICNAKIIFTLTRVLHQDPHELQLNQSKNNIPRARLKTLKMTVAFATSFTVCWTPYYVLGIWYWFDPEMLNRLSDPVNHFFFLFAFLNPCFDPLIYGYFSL
Compound,Potency [1],Potency [2],Potency [3],Potency [4],Potency [5],Potency [6],Potency [7],Potency [8],Potency [9],Potency [10],Potency [11],Potency [12],Potency [13],Potency [14],Potency [15],Potency [16],Potency [17],Potency [18],Potency [19],Potency [20]
N#CC(Br)Br,inactive,inactive,inactive,inactive,inactive,inactive,inactive,inactive,inactive,inactive,inactive,inactive,inactive,inactive,inactive,–,–,–,–,–
C1CCC2CCCCC2C1 (stereo not drawn),inactive,inactive,inactive,–,inactive,inactive,inactive,inactive,inactive,inactive,inactive,–,inactive,inactive,inactive,inactive,inactive,inactive,inactive,–
CCCCCCCCCCCCCC[P+](CCCCCC)(CCCCCC)CCCCCC,7.73 µM (active) and 19.5 µM (active) and inactive,inactive,inactive,inactive,14.5 µM (active) and 20.6 µM (active) and inactive,–,7.29 µM (active) and 18.4 µM (active),inactive,inactive,inactive,–,–,–,inactive,12.2 µM (active) and 21.9 µM (active) and inactive,inactive,inactive,–,inactive,inactive
CCCCC1C(=O)NC(=O)N(C2CCCCC2)C1=O (stereo not drawn),inactive,inactive,inactive,–,inactive,inactive,inactive,inactive,inactive,inactive,inactive,inactive,inactive,inactive,inactive,inactive,inactive,inactive,inactive,inactive
C1CCC(NC2CCCCC2)CC1,inactive,inactive,inactive,–,inactive,inactive,inactive,–,inactive,inactive,inactive,inactive,inactive,inactive,–,inactive,inactive,inactive,inactive,inactive
C=CCBr,inactive,inactive,inactive,–,inactive,inactive,inactive,inactive,inactive,inactive,inactive,inactive,inactive,inactive,inactive,inactive,inactive,inactive,inactive,inactive
Brc1ccc(Br)cc1,inactive,inactive,inactive,–,inactive,inactive,inactive,inactive,inactive,–,inactive,–,inactive,inactive,inactive,inactive,inactive,inactive,inactive,–
